Calls of active or inactive are those of the source. No stated cut-off is given here; in the data, active means inhibition above about 44%; inactive means the rest.

The target of the test is Steroidogenic factor 1 (Homo sapiens) (UniProt Q13285). Nature of the test: inverse agonism at SF1 nuclear receptor – cell-based, luminescence, high throughput, counter-screen for LRH-1 inverse agonist project (AID 651614).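 Further: cells cotransfected with StAR promoter reporter and SF1 expression vector; 0% = vehicle on cells with receptor and 100% = vehicle on cells lacking receptor.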 To be noted: cell-based SF1 luciferase reporter, at 3.6 µM, hits give high values. For orientation: Counterscreens check selectivity or assay interference.
Steroidogenic factor 1 (Homo sapiens), sequence (Q13285 whole entry, looked up): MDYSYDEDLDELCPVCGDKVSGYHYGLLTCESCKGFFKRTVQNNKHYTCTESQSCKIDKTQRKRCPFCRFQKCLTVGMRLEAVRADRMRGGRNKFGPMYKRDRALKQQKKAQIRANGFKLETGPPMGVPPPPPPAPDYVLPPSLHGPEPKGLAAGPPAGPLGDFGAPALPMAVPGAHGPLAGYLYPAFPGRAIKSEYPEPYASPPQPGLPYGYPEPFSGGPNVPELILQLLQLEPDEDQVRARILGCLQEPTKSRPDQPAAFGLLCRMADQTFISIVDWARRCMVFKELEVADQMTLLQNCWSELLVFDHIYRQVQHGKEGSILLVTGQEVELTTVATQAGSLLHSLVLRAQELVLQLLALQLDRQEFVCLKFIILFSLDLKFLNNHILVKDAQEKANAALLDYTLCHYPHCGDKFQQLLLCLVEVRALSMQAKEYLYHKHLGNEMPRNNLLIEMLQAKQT
As to `Cc1sc2ncnc(NCCc3ccc(S(N)(=O)=O)cc3)c2c1C`, the inhibition – broadly, the change of the read-out against control, counted positive when it falls – is 54.6% (active). The value for `O=C(COc1ccc(S(=O)(=O)N2CCCC2)cc1Cl)Nc1ccc2c(c1)OCO2` was 37% (inactive). With `CCOC(=O)c1ccc(N=Cc2cnc(N)nc2N)cc1` the figure was 7.7% (inactive); with `CCN(CC)c1nc(C)c(C(C)=O)cc1C#N`, 57% (active). `COc1ccc2c(c1)C1C=CCC1C(c1cc3c(cc1Br)OCO3)N2` (stereo not given): the inhibition was 30.1% (inactive). With `CCn1c(=O)oc2cc(NC(=O)CCl)ccc21` the figure was 65.9% (active); with `COc1ccc(-c2cc(C(F)F)n3ncc(C(=O)N4CCc5ccccc5C4)c3n2)cc1`, 56.7% (active).

Take `Oc1c(Cl)cc(CN2CCOCC2)c2cccnc12`: the inhibition was 6.83% (inactive). With `C=CC(=O)Nc1cccc(Oc2ncnc3[nH]cc(-c4cnc5ccccc5c4)c23)c1` the figure was 65.6% (active); with `NC(=O)CC[C@H](NC(=O)c1ccc(F)cc1)C(=O)OCC(=O)Nc1ccc(N2CCOCC2)cc1`, 47.9% (active).

With `COc1cc(-c2cc(C(=O)NCc3ccc(S(N)(=O)=O)cc3)c3ccccc3n2)cc(OC)c1OC`, the inhibition was 23.5% (inactive).

On to `COCCn1c(SCC(=O)Nc2ccc(NC(C)=O)cc2)nc2ccccc2c1=O`, for which the inhibition was 52% (active). With `O=[N+]([O-])c1ccc(N2CCCC2)nc1N1CCCC1` the figure was 56.1% (active); with `O=C(NC1CCCC(C(F)(F)F)C1)c1ccc([N+](=O)[O-])o1` (stereo not given), 63% (active). With `O=C1CC(c2ccc3c(c2)OCCO3)Oc2ccc([N+](=O)[O-])cc21` (stereo not given) the figure was -37% (inactive).

In the case of `COc1ccc(CNC(=O)O[C@@H]2C[C@H]3C(=O)N(c4ccccc4)C(=O)[C@H]3[C@@]3(CN(S(=O)(=O)c4ccc(C)cc4)C[C@H]3C)[C@@H]2O)cc1OC`, the inhibition is 13.8% (inactive). The value for `Cn1c(=O)oc2cc(NC(=O)CCl)ccc21` was 71.3% (active). Regarding `CNc1c2cccc(C)c2nc2c(C(=O)NCCN(C)C)cccc12`, the inhibition was 98% (active). The value for `COc1ccc(OC)c(NS(=O)(=O)c2ccc(SC)cc2)c1` was 54.2% (active); that for `COCCn1c(SCC(=O)Nc2ccc(C(C)=O)cc2)nnc1-c1ccco1` was 37.4% (inactive); that for `O=C(Nc1ccc(S(=O)(=O)N2CCOCC2)cc1)c1cccc([N+](=O)[O-])c1` was 50.2% (active). The value for `CN1CCN(C2=C(Cl)C(=O)N(c3ccc(Cl)c(Cl)c3)C2=O)CC1` was 41.6% (inactive); that for `O=C(CSc1ncnc2c1cnn2-c1ccccc1)Nc1ccc2c(c1)OCO2` was 48.5% (active).

As for `CCn1c(=O)[nH]c(=O)c2c(N)c(C(=O)c3cc(F)ccc3F)sc21`, the inhibition is 54.2% (active). For the compound `CCc1nc(SCC(=O)N2CCc3cc(OC)c(OC)cc3C2)c(C#N)cc1C`, the inhibition was 45.4% (active). The value for `O=C(c1ccccc1)N(NC(=O)C(O)(c1ccccc1)c1ccccc1)c1cccc(F)c1` was 53% (active); that for `COc1ccc(NS(=O)(=O)c2ccc(-c3coc(C)n3)cc2)cc1OC` was 64.7% (active). The value for `CCOC(=O)CCCc1ccc(/C(C)=N/NC(N)=S)cc1` was 68.6% (active); that for `COc1ccc(C2=NS(=O)(=O)N(C)C(C(=O)N3CCc4ccccc4C3)=C2)cc1OC` was 46.2% (active). For the compound `COc1ccc(NC(=O)CSc2nnc3ccc(-c4cccnc4)nn23)cc1OC`, the inhibition was 41.9% (inactive).

For `O=c1cc(C2CCCCC2)[nH]c(=O)[nH]1`, the inhibition is 48% (active). As to `Cc1ccc(-c2nn3c(C)nnc3s2)cc1NC(=O)c1cccs1`, the inhibition is 69.4% (active).

On to `Cc1cc(O)c(/C=N/Nc2cccc(Cl)c2)c(=O)o1`, for which the inhibition is 24.6% (inactive). With `COc1ccc(C2(C)NC(=O)N(CC(=O)Nc3ccc(C)cc3Br)C2=O)cc1OC` (stereo not given) the figure was 28.4% (inactive). The value for `COc1ccc(CCNC(=O)c2ccc(CSc3ccc(Cl)cc3)o2)cc1OC` was 23.4% (inactive). With `COc1cc2c(cc1OC)-c1c(OC)c(OC)cc3ccnc(c13)C2=O` the figure was 59% (active); with `COc1cc(N)c2ncccc2c1Cl`, 11.9% (inactive); with `N#CCc1ccc(OCCCN2CCC(C(O)(c3ccccc3)c3ccccc3)CC2)cc1`, 27.8% (inactive). In the case of `CCn1c(SCC(=O)Nc2ccc(Cl)cc2)nnc1C1CC1`, the inhibition is 50% (active). The value for `Cc1cc(C(=O)CSc2nnnn2-c2ccccc2)c(C)n1-c1ccc2c(c1)OCO2` was 28.5% (inactive).

For the origin of these results see PubChem BioAssay.
